# Laboratory results taken from the supplement of paper PMC6411743.
# ± gives the standard deviation of the averaged measurements. Of roughly 6,200 targets only a part is listed; those with the largest changes were picked by preference.
# Key:
# Assay in all cases: NP40-soluble protein abundance relative to vehicle (solubility fold change) (ratio); higher = more soluble protein in presence of AMP-PNP
# DDX49 = target: T1, DDX49 (UniProt Q9Y6V7)
# T1 sequence (whole entry): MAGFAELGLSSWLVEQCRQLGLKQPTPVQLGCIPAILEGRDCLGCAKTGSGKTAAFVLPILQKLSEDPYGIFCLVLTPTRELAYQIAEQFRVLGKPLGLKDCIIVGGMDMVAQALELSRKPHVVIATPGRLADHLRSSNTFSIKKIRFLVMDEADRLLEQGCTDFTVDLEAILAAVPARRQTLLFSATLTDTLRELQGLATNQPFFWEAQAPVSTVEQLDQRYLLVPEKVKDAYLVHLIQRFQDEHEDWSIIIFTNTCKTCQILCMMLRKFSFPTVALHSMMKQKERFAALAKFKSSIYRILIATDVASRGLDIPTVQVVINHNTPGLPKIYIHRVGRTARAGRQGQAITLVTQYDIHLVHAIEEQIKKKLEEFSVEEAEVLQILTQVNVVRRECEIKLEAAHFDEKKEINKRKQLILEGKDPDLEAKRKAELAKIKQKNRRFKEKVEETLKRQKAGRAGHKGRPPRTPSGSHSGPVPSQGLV
# Procedure, shortened: (§1)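 Jurkat crude lysate (Dounce-homogenised) was treated with eight concentrations from 0.1 to 10 mM for 10 min at room temperature, then 3 min at 37 °C. It was solubilised with 0.8% NP40 and benzonase (60 min, 4 °C) and ultracentrifuged, and the supernatant was TMT-labelled for LC-MS/MS. Intensities were vsn-normalised, and the value is the fold change against the NP40-processed vehicle per replicate, from three independent experiments.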
# MAD1L1 = target: T2, MAD1L1 (UniProt Q9Y6D9)
# T2 sequence (whole entry): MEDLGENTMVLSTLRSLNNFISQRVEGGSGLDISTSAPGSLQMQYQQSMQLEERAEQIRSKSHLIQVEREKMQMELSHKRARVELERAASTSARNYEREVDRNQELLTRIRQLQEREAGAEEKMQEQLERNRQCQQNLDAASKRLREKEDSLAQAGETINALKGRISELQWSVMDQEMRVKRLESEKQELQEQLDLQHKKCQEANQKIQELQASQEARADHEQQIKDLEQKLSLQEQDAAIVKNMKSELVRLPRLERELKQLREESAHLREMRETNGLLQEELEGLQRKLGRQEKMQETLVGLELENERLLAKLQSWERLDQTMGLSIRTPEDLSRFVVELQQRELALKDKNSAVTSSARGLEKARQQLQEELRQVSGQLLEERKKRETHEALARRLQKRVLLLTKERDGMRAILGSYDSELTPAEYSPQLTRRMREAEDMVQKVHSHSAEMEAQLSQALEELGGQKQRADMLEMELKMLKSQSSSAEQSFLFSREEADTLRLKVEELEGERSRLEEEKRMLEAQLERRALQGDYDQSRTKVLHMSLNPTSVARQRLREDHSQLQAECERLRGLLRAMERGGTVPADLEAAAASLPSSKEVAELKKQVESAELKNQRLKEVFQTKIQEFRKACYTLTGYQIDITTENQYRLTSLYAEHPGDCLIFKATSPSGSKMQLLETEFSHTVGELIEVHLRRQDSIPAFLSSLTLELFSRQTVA
# Procedure, shortened: as §1
# OAS3 = target: T3, OAS3 (UniProt Q9Y6K5)
# T3 sequence (whole entry): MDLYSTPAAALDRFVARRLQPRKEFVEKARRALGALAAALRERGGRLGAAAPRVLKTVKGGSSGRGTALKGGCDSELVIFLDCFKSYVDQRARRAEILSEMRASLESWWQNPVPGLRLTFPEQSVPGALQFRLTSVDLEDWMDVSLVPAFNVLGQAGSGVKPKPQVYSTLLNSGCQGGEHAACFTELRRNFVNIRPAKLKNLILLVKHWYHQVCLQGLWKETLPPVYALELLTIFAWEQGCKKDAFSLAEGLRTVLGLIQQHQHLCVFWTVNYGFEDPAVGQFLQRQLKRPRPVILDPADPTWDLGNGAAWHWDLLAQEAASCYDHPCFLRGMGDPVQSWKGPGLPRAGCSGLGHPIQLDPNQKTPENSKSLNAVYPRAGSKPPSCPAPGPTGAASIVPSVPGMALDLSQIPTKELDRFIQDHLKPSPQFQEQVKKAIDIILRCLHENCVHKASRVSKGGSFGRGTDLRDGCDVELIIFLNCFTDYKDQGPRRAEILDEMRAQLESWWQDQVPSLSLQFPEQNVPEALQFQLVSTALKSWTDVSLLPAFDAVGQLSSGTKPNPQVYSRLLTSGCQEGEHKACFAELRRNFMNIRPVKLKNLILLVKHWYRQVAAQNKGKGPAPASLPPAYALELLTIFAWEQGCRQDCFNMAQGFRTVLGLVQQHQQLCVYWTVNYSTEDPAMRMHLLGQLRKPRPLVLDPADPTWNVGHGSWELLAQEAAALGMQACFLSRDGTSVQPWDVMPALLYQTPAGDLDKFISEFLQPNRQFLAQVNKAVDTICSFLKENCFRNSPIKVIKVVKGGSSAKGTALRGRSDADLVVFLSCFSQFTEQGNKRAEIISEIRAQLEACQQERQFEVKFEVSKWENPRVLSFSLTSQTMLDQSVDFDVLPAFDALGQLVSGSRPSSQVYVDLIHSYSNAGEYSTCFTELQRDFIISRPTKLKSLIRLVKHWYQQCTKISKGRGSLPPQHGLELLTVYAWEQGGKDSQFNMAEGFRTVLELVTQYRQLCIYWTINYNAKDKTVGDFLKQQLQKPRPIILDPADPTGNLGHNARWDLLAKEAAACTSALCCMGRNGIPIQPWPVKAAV
# Procedure, shortened: as §1
# S4R3R2 = S4R3R2 (UniProt Q9NXR5)
# Sequence of S4R3R2 (Q9NXR5 whole entry, one chain of several): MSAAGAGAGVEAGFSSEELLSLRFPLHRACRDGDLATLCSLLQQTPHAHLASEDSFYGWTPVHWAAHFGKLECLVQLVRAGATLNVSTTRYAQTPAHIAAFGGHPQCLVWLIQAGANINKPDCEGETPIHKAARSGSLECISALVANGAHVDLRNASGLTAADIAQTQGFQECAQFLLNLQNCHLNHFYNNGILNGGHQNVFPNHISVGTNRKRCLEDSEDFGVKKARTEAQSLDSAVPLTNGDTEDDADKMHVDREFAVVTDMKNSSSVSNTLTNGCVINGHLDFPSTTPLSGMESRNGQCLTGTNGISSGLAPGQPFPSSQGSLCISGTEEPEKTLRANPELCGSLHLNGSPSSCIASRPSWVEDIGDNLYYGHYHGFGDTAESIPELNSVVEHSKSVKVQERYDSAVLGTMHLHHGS
# Procedure, shortened: as §1
compound,measurement,setting,value
Nc1ncnc2c1ncn2[C@@H]1O[C@H](COP(=O)(O)OP(=O)(O)NP(=O)(O)O)[C@@H](O)[C@H]1O [adenylyl imidodiphosphate],NP40-soluble protein abundance,DDX49; concentration: 1mM,1.09 ± 0.076
same,NP40-soluble protein abundance,DDX49; concentration: 2mM,1.13 ± 0.092
same,NP40-soluble protein abundance,DDX49; concentration: 4mM,1.15 ± 0.12
same,NP40-soluble protein abundance,DDX49; concentration: 6mM,1.13 ± 0.1
same,NP40-soluble protein abundance,DDX49; concentration: 8mM,1.15 ± 0.12
same,NP40-soluble protein abundance,DDX49; concentration: 10mM,1.24 ± 0.21
same,NP40-soluble protein abundance,MAD1L1; concentration: 1mM,1.02 ± 0.028
same,NP40-soluble protein abundance,MAD1L1; concentration: 2mM,1.03 ± 0.039
same,NP40-soluble protein abundance,MAD1L1; concentration: 4mM,1.02 ± 0.047
same,NP40-soluble protein abundance,MAD1L1; concentration: 6mM,0.986 ± 0.021
same,NP40-soluble protein abundance,MAD1L1; concentration: 8mM,0.983 ± 0.046
same,NP40-soluble protein abundance,MAD1L1; concentration: 10mM,1 ± 0.057
same,NP40-soluble protein abundance,OAS3; concentration: 1mM,1.01 ± 0.012
same,NP40-soluble protein abundance,OAS3; concentration: 2mM,1.02 ± 0.04
same,NP40-soluble protein abundance,OAS3; concentration: 4mM,1.02 ± 0.032
same,NP40-soluble protein abundance,OAS3; concentration: 6mM,0.998 ± 0.033
same,NP40-soluble protein abundance,OAS3; concentration: 8mM,1.02 ± 0.043
same,NP40-soluble protein abundance,OAS3; concentration: 10mM,0.998 ± 0.018
same,NP40-soluble protein abundance,S4R3R2; concentration: 1mM,1.04 ± 0.031
same,NP40-soluble protein abundance,S4R3R2; concentration: 2mM,1.05 ± 0.063
same,NP40-soluble protein abundance,S4R3R2; concentration: 4mM,1.02 ± 0.027
same,NP40-soluble protein abundance,S4R3R2; concentration: 6mM,1.01 ± 0.041
same,NP40-soluble protein abundance,S4R3R2; concentration: 8mM,0.983 ± 0.011
same,NP40-soluble protein abundance,S4R3R2; concentration: 10mM,0.983 ± 0.022
